The record followed here is PubChem BioAssay.

The test can be described thus: probe aShh binding to arrayed compounds – biochemical, biotinylated probe, 635/667 nm fluorescence, primary screen (AID 1114).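 Note: probe is biotin-labelled aShh protein from a stem cell growth factor screen; measures binding of labelled protein to compounds printed on the slide; score merges feature fluorescence at 667 nm with signal-to-noise.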 The settings on record: small-molecule microarray, higher = more signal.
Turning to `CCOC(=O)[C@H](Cc1ccccc1)NC(=O)CCC1CC(OC(=O)NCCc2ccc(F)cc2)CC2(CCCC(COC(=O)NCc3cccc(C(F)(F)F)c3)O2)O1` (stereo partly specified), the composite z-score is -0.221.

For `C[C@H]1CC[C@@H](C(=O)O)N[C@@H]1c1ccc(C#Cc2ccccc2)cc1`, the composite z-score is -0.154.

In turn, `C[C@H]1CC[C@H]2C(=O)OC(COc3ccc(C(C)(C)C)cc3)CN2[C@@H]1c1ccc(Br)cc1` (stereo partly specified) had a composite z-score of -0.0709. In turn, `OC[C@H]1O[C@H](C#Cc2ccccc2)C=C[C@@H]1O` showed a composite z-score of 0.0141. For `CC(C)(C)N1C(=O)[C@H]2[C@H]3[C@H](O)[C@H](O)CC(=NOC[C@@H](O)COCc4ccco4)[C@@H]3CC[C@H]2C1=O` the value was -0.16; for `COC(=O)[C@H](C)NC(=O)CCC1CC(OC(=O)NCc2ccc3c(c2)OCO3)CC2(CCCC(COC(=O)NCc3ccccc3)O2)O1` (stereo partly specified), -0.0709.

The compound `O=C1[C@H]2[C@H]3[C@H](O)[C@H](O)CC(=NOC[C@@H](O)COCc4ccco4)[C@@H]3CC[C@H]2C(=O)N1Cc1ccccc1` came in with a composite z-score of -0.0866.

As for `COc1ccc(COC(=O)NN=C2C[C@@H](O)[C@@H](O)[C@@H]3[C@@H]4C(=O)N(C5CCCCC5)C(=O)[C@@H]4CC[C@@H]23)cc1`, the composite z-score was -0.0769. As for `CC(=O)OC[C@H]1O[C@@H](ON=C(C)CCN2CCCCc3nc(C)c(C)cc32)[C@H](OC(C)=O)[C@@H](OC(C)=O)[C@@H]1OC(C)=O`, the composite z-score amounted to 0.0121. `CCOC(=O)[C@H](CC(C)C)NC(=O)CCC1CC(OC(=O)NCc2ccc3c(c2)OCO3)CC2(CCCC(COC(=O)NCCOC)O2)O1` (stereo partly specified) came in with a composite z-score of -0.2.

Regarding `CO[C@H]1COC(=O)[C@H](C)COC(=O)[C@@H](OCc2ccccc2)C=C[C@@H]1C`, the composite z-score was -0.0769. The value for `CCOC(=O)[C@H](Cc1ccccc1)NC(=O)CCC1CC(OC(=O)NCc2cccc3ccccc23)CC2(CCCC(COC(=O)NCCOc3ccccc3)O2)O1` (stereo partly specified) was -0.493; that for `CCc1cc2c(nc1CC)CCN(CCC(C)=NOC[C@@H](C)[C@H](OCc1ccccc1)C(C)C)C2` was -0.0035. The compound `O=C1CCCC=C1C(O)C1CCCCC1` (stereo unspecified) registered a composite z-score of -0.186. Compound `CC(C)=CCCC(C)=CCON=C1C[C@@H](O)[C@@H](O)[C@@H]2[C@@H]3C(=O)N(Cc4ccc5c(c4)OCO5)C(=O)[C@@H]3CC[C@@H]12` had a composite z-score of -0.0396.

The compound `CC(C)=CCCC(C)=CCON=C1[C@H]2CCn3c(=O)n(-c4ccccc4)c(=O)n3[C@H]2[C@H](O)[C@@H]2O[C@H]12` had a composite z-score of -0.102. `C=CCOCC1CN2[C@@H](CC[C@@H](C)[C@@H]2c2ccc(Br)cc2)C(=O)O1` (stereo partly specified): the composite z-score was -0.154. Take `CCCC[C@H]1CN2[C@@H](CC[C@@H](C)[C@@H]2c2ccc(Br)cc2)C(=O)O1`: the composite z-score came out at 0.0121.

Turning to `CC(C)CON=C1[C@H]2CCn3c(=O)n(C)c(=O)n3[C@H]2[C@H](O)[C@@H]2O[C@H]12`, the composite z-score is 0.0796. The value for `O=C1C=C[C@@H](O)[C@@H]2[C@@H]3C(=O)N(c4cccc(Oc5ccccc5)c4)C(=O)[C@@H]3CC[C@@H]12` was -0.0626; that for `Cc1cc(C)c(-c2cc([C@H](C)ON=C[C@@H](C)[C@H](OCc3ccccc3)C(C)C)on2)c(C)c1` was 0.0815. With `C[C@@H]1C=CCC(=O)OC[C@H](C)C(=O)N[C@@H](Cc2ccccc2)C(=O)OC1`, the composite z-score was -0.414. `CCOC(=O)NN=C1C[C@@H](O)[C@@H](O)[C@@H]2[C@@H]3C(=O)N(C[C@@H]4CCCO4)C(=O)[C@@H]3CC[C@H]12`: the composite z-score is -0.0146. For `COc1ccc(-c2cnnc(CCCn3ccnc3-c3ccccc3)n2)cc1` the value was -0.0769; for `CCOC(=O)[C@H](Cc1ccccc1)NC(=O)CCC1CC(OC(=O)NCc2ccc3c(c2)OCO3)CC2(CCCC(COC(=O)NCCc3ccc(Cl)cc3)O2)O1` (stereo partly specified), 0.0756. In the case of `CCO[C@H](c1cc(OC)cc([N+](=O)[O-])c1OC)[C@H](C)[C@@H](OC)[C@H](C)C=CCC(=O)OC`, the composite z-score was -0.138. `CCN(CC)CC(O)CN1CCCCc2nc(C)c(C)cc21` (stereo unspecified) gave a composite z-score of -0.138. For the compound `O=C1CCCC=C1C(O)c1ccc([N+](=O)[O-])cc1` (stereo unspecified), the composite z-score was -0.288. For `CCOC(=O)[C@H](Cc1ccccc1)NC(=O)CCC1CC(OC(=O)NCCc2ccc(F)cc2)CC2(CCCC(COC(=O)NCCOc3ccccc3)O2)O1` (stereo partly specified) the value was -0.0709; for `COC(=O)[C@H](Cc1ccccc1)NC(=O)[C@@H](C)CO`, 0.214; for `CCOC(=O)CCN1C(=O)[C@H]2[C@H]3[C@H](O)[C@H](O)CC(=NOCC=C(C)CCC=C(C)C)[C@H]3CC[C@H]2C1=O`, -0.221.

Regarding `O=C1[C@H]2[C@H]3[C@H](O)[C@H](O)CC(=NO[C@@H]4O[C@H](CO)[C@@H](O)[C@H](O)[C@H]4O)[C@H]3CC[C@H]2C(=O)N1c1ccc(F)cc1F`, the composite z-score was determined as 0.178. Consider `O=C1[C@H]2[C@H]3[C@H](O)[C@H](O)CC(=NOCc4ccccc4)[C@@H]3CC[C@H]2C(=O)N1c1cccc(Oc2ccccc2)c1`, for which the composite z-score is 0.0639.

Turning to `O=C1C2=CC[C@H]3C(=O)N(C[C@@H]4CCCO4)C(=O)[C@H]3[C@H]2[C@H](O)[C@@H]2O[C@H]12`, the composite z-score came to 0.0121. In turn, `CCOC(=O)[C@H](CC(C)C)NC(=O)CCC1CC(OC(=O)NCc2ccc3c(c2)OCO3)CC2(CCCC(COC(=O)NCc3ccccc3)O2)O1` (stereo partly specified) yielded a composite z-score of -0.153. In turn, `CON=C(C)CCN1CCCc2nc(C)c(C)cc21` displayed a composite z-score of 0.151.
